# Source: PubChem BioAssay (NCI)
# About 83,000 compounds went through this panel and 20% of them were active in at least one assay; those are over-represented in the sample as a whole.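 Growth was measured after 48 h exposure to one concentration of compound in 96-well plates. Values under 10 count as active.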 Unmarked numbers belong to inactive results. Activity calls are given as the source filed them.
# Tests used:
# Assay in all cases: NCI-60 one-dose screen, 48 h (100 = growth as untreated, 0 = no growth, -100 = all killed)
# Conditions in all cases: 10 µM unless noted
# T-47D breast = test system: T-47D breast
# BT-549 breast = test system: BT-549 breast
# MDA-MB-435 melanoma = test system: MDA-MB-435 melanoma
# SW-620 colon = test system: SW-620 colon
# MCF7 breast = test system: MCF7 breast
# HCT-116 colon = test system: HCT-116 colon
# HCC-2998 colon = test system: HCC-2998 colon
# KM12 colon = test system: KM12 colon
Compound,growth (T-47D breast),growth (BT-549 breast),growth (MDA-MB-435 melanoma),growth (SW-620 colon),growth (MCF7 breast),growth (HCT-116 colon),growth (HCC-2998 colon),growth (KM12 colon)
COc1cc(/C=N/n2cnc3oc(-c4ccccc4)cc3c2=N)cc(CN2CCCC2)c1O,93.3%,129%,96.6%,-59.4% (active),-79.3% (active),-77.8% (active),98.5%,11.2%
COc1ccc(CCN2C(=O)/C(=C/c3nc(CO)cs3)SC2=S)cc1,76.4%,97.1%,96%,93.7%,16%,59.9%,107%,17.8%
Oc1ccc(CSc2nnc(-c3cnccn3)n2-c2ccccc2)c2cccnc12,7.38% (active),41.8%,23.4%,23.8%,2.85% (active),19.3%,42.1%,18.9%
Cc1cc(O)c2c(c1)C(=O)C(c1c(C)cc3c(c1O)C(=O)C=CC3=O)=CC2=O,21.9%,113%,96.5%,8.08% (active),49.9%,72.8%,112%,109%
CCCCCCNC(=O)Oc1ccc(/C(=C(/C)c2ccccc2)c2ccc(OCCN(C)C)cc2)cc1,33.1%,75.3%,53%,27.3%,18%,22.6%,69.3%,66.2%
O=C1c2cc(Br)ccc2-n2c1nc1cc(Br)ccc1c2=O,79.7%,124%,-85.6% (active),68%,59.3%,81.8%,108%,77.5%
CC(=O)Oc1ccc(CCN2C(=O)CSC2=S)cc1,41.2%,95.9%,69.2%,47.1%,33.3%,75.6%,108%,22.3%
Cc1ccc(NC(=O)c2ccc(CN3CCN(C)CC3)c(C(F)(F)F)c2)cc1Oc1ccc(-c2[nH]nc3ncnc(N)c23)cc1,101%,105%,71.5%,24.3%,54%,8.72% (active),111%,17.7%
Fc1ccccc1/C=C(/C1=NCCN1)n1cnc2ccccc21,99.1%,102%,96.2%,101%,86.2%,98.7%,102%,96.5%
CCc1ccc(NC(=O)N[C@@H](Cc2cccc(C)c2)C(=O)N[C@@H]2C(=O)N3CCC[C@H]3C(=O)N3CCCC[C@H]3C(=O)N[C@@H](CO)C(=O)N3C[C@H](C)C[C@H]3C(=O)O[C@H]2C)c(F)c1,27.4%,24.9%,16.8%,34.7%,17.6%,11.8%,23.9%,37.6%
COc1ccc(/C=N/Nc2nc(N/N=C/c3ccc(OC)cc3O)nc(N3CCOCC3)n2)c(O)c1,42.4%,90.3%,81%,36.3%,51.7%,34.4%,81.1%,51.4%
N#Cc1c(NC(=O)c2ccc(F)c(Cl)c2)sc2c1CCC(=O)C2,-18.3% (active),2.09% (active),-39.5% (active),-24% (active),4.86% (active),0.878% (active),25.8%,4.23% (active)
C=C(C)[C@@H]1CC[C@]2(COS(C)(=O)=O)CC[C@]3(C)[C@H](CC[C@@H]4[C@@]5(C)CCCNC(C)(C)[C@@H]5CC[C@]43C)[C@@H]12,77.5%,93.9%,44.9%,4.87% (active),3.49% (active),15.6%,16.4%,26.2%
CCN1C/C(=N\S(=O)(=O)c2ccccc2)N(CC)C1=S,102%,97.3%,101%,107%,97.3%,91.5%,98.4%,103%
CCOC(=O)Nc1cccc(-n2cnc3cc(-c4ccc(O)cc4)ccc32)c1,12.8%,39.3%,-16% (active),25.5%,18.2%,10.3%,30.2%,3.22% (active)
Cc1ccc(C2CC(c3ccc(Nc4nc(NCCO)nc(Nc5ccc(Cl)cc5)n4)cc3)=Nc3c(N)nc(N)nc3N2)cc1 (stereo not given),60.1%,80.7%,-93.1% (active),-88.9% (active),-68.4% (active),-97% (active),-65.3% (active),-88% (active)
COc1cc(/C=N/n2cnc3oc(-c4ccccc4)cc3c2=N)cc(CN2CCCCC2)c1O,-33.1% (active),-55.4% (active),-91.8% (active),-70% (active),-80.5% (active),-89.1% (active),-46.8% (active),-72.6% (active)
CCOC(=O)c1c(NCC(=O)Nc2cccc(Cl)c2)sc2c1CCCC2,63.4%,70.1%,-2.01% (active),76.1%,43%,73.5%,103%,95.8%
Cc1ccccc1/C=C/c1nn2c(-c3ccoc3C)nnc2s1,90.5%,111%,96.3%,104%,83.9%,106%,108%,105%
O=C1c2c(c3c4cccnc4[nH]c3c3ccc4ccccc4c23)C(=O)N1CCN1CCCCC1,46.4%,84.4%,69%,41.3%,14.5%,36.9%,70%,99.6%
C=CCn1c(SCC(=O)Nc2cccc(C(=O)/C=C/c3ccc(C)cc3)c2)nc2ccccc2c1=O,67.3%,122%,68.6%,67.5%,26.5%,13.7%,87.2%,74.5%
C#C[C@]1(O)CC[C@H]2[C@@H]3CC=C4c5sc(Nc6cc(Cl)ccn6)nc5CC[C@]4(C)[C@H]3CC[C@@]21C,36.6%,20%,-61.6% (active),-1.44% (active),-64% (active),14.4%,39.8%,-0.602% (active)
CCNC(=O)Oc1ccc(/C(=C(/C)c2ccc(Cl)cc2)c2ccc(OCCN3CCCC3)cc2)cc1,56.8%,90.4%,89.8%,83.1%,25.3%,53.1%,77.4%,95.5%
O=C(Nc1cc(Cl)cc(Cl)c1)Nc1ccc2oc(=O)ccc2c1,3.54% (active),29%,13.9%,17.3%,5.48% (active),1.36% (active),27.3%,11.5%
C#C[C@]1(O)CC[C@H]2[C@@H]3CC=C4c5sc(Nc6ccncc6)nc5CC[C@]4(C)[C@H]3CC[C@@]21C,39.9%,15.9%,-75.2% (active),-37.2% (active),-42.1% (active),3.69% (active),1.79% (active),-94.1% (active)
COc1cc2c3c(n(CCCN4CCCC4)c(=O)c2cc1OC)-c1cc2c(cc1C3=O)OCO2,78.3%,82.3%,-12.5% (active),-63.1% (active),-71.7% (active),-84% (active),42.2%,-23.4% (active)
Cc1cn(-c2cc(NC(=O)c3cncc(C#Cc4cnc5ccc(OCCCS(C)(=O)=O)nn45)c3)cc(C(F)(F)F)c2)cn1,30.5%,-1.88% (active),34.7%,8.59% (active),0.458% (active),3.57% (active),17.4%,-17.8% (active)
COc1ccc(/C=C/C(=O)c2nnn(-c3ccc(Br)cc3)c2C)cc1OC,66.4%,63.9%,61.3%,51.6%,12.9%,5.41% (active),83.7%,66.7%
COc1ccc(CCN2C(=O)CSC2=S)cc1OC,52.7%,110%,93.6%,57.9%,29.3%,99.6%,111%,16.6%
CCOC(=O)c1nn(-c2ccc(C)cc2)c(=O)c2c(N)c(C#N)c(-c3ccc(OC)cc3)cc12,102%,130%,106%,94.4%,95.5%,99.4%,110%,95.5%
